Screening results from PubChem.
Rows were chosen to be rich in hits. Some 3.1% of all compounds tested hit in one or more screens of this group.
LGR2 antag: inhibitors of bursicon-induced Drosophila LGR2 receptor cAMP signaling; HEK293 LGR2, CRE-luciferase, bursicon-stimulated, 4 h; inhibition, % at 9.99 µM; hit rate 0.35% among 380,000; AID 720647;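 active = drop in luminescence signal, shown as inhibition above about 50% in the replicate tests, limit read from the data, passing the limit was not always enough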;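 note: agonist challenge used bursicon conditioned medium at about half maximal strength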
TROY signal inh: inhibitors of TROY-dependent NF-kB signaling. Q293 LMP1-TROYcd NF-kB luciferase reporter, 4 h. inhibition, % at 10 µM. hit rate 0.98% among 360,000. AID 1347056;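 active = compounds whose plate-normalised and pattern-corrected inhibition of the luciferase reporter signal at the single screening dose is 50% or more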
LMP1 NFkB inh: reduces LMP1-driven NF-kappaB luciferase signal; LMP1-induced NF-kappaB luciferase reporter cells, luminescence; inhibition, % at 12.5 µM; hit rate 0.69% among 350,000; AID 504558; in the data active = inhibition above about 41%;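 note: 0% = neutral control wells and 100% = reference inhibitor control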
TWEAK Fn14 block: inhibitors of TWEAK-Fn14 interaction signaling | TWEAK-stimulated Fn14 reporter cells, luciferase luminescence, 8 h | inhibition, % at 10 µM | hit rate 2% among 360,000 | AID 1159606; in the data active = inhibition above about 50%
EWS-Fli inh: blocks EWS/Fli oncoprotein-driven transcription. A673 NR0B1-luciferase reporter, viability-normalised. AID 651661. inhibition, % at 12.6 µM. hit rate 0.67% among 350,000;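 active = mean inhibition of at least 50% after viability correction, with every replicate also passing that limit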;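 note: firefly luciferase signal divided by Alamar Blue viability fluorescence both relative to DMSO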
PAX8 inh HTS: inhibitors of PAX8 transcriptional activity in RMG-I cells. hit rate 1.2% among 360,000. AID 652154. inhibition, % at 12.6 µM. RMG-I TPO-luciferase reporter, SteadyGlo, 24 h;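 active = mean replicate inhibition at least 60% with every replicate also reaching 60%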;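 note: luciferase light reporting Pax8 driven TPO promoter activity; plate controls were median of neutral control wells for no effect and mitoxantrone controls for full effect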
* hit, by the source's call; ? = inconclusive; · = no result shown.

SMILES	LGR2 antag	TROY signal inh	LMP1 NFkB inh	TWEAK Fn14 block	EWS-Fli inh	PAX8 inh HTS
Fc1cccc(Cl)c1CNc1ccc(N2CCCC2)cc1	-28	17	-5	57*	-1	11
COc1ccc(NC(=O)N[C@H]2CC[C@@H](CCn3cc(-c4ccccn4)nn3)O[C@@H]2CO)cc1	10	·	·	·	13	-4
O=C(NCc1ccc(F)c(F)c1)c1cccc2c(-c3cccnc3)coc12	-24	28	·	33	7	1
CC(=O)N(C1=C(Cl)C(=O)c2ccccc2C1=O)C1CCCCC1	8	21	24	15	55*	99*
O=C1N=C(N2CCC(Cc3ccccc3)CC2)S/C1=C/c1cn[nH]c1-c1ccccc1	·	47	1	77*	·	19
O=C(C[C@@H]1CC[C@H]2[C@@H](COC[C@@H](O)CN2Cc2nccs2)O1)NCc1ccc(Oc2ccccc2)cc1	-16	·	·	·	·	·
COc1ccccc1NC(=O)N1CCCCN2[C@H](CO)[C@H](c3ccc(-c4ccc(C)cc4)cc3)[C@@H]2C1	12	·	·	·	9	4
CCCNC(=O)Nc1ccc2c(c1)C(=O)N(C)[C@H]1CC[C@@H](CC(=O)O)O[C@H]1CO2	-9	·	·	·	6	-13
CC(C)(C)C(=O)Nc1ccc(Sc2ccc([N+](=O)[O-])cc2)cc1	23	49	24	51*	12	-2
COc1cccc(-c2cnc3c(c2)C(=O)N([C@H](C)CO)C[C@@H](C)[C@@H](CN(C)CC2CC2)O3)c1	-9	·	·	·	-9	·
Cc1nc(C)c(C(=O)Nc2ncc([N+](=O)[O-])s2)o1	43	33	49*	85*	57*	22
Cc1ccnc(NC(=O)c2ccc(OCC3CCCO3)cc2)c1 (stereo not drawn)	0	57*	45*	83*	70*	49
COC(=O)c1ccc(/C=C/C(=O)c2ccc(OC)c(OC)c2)cc1	·	22	7	18	·	·
COc1ccc(NC(=O)N(C)C[C@H]2OCCCC[C@@H](C)Oc3ccc(NC(=O)Nc4ccc(C(F)(F)F)cc4)cc3C(=O)N([C@@H](C)CO)C[C@@H]2C)cc1	10	·	·	·	7	77*
C[C@H](CO)N1C[C@H](C)[C@@H](CN(C)S(=O)(=O)c2ccc(Cl)cc2)OCCCC[C@H](C)Oc2ccc(NC(=O)C3CCCCC3)cc2C1=O	-10	·	·	·	5	8
C[C@@H]1CCCCO[C@@H](CN(C)C(=O)c2ccccc2)[C@@H](C)CN([C@@H](C)CO)C(=O)c2cc(NC(=O)Nc3ccc(C(F)(F)F)cc3)ccc2O1	-9	·	·	·	-5	86*
CCC(=O)N1CCN(c2ccc(Cl)cc2NC(=O)c2ccc([N+](=O)[O-])o2)CC1	-3	-5	-23	9	27	27
CC=Cc1ccc2n(c1=O)C[C@H]1[C@H](CO)[C@@H](C(=O)NC3CCCC3)N(CC3CCCCC3)[C@@H]21 (mixture of isomers)	2	·	·	·	-1	4
C[C@@H]1CN([C@H](C)CO)C(=O)c2cc(NC(=O)NC3CCCCC3)ccc2O[C@@H](C)CCCCO[C@H]1CN(C)Cc1ccncc1	-7	·	·	·	26	3
O=C(CCS(=O)(=O)c1ccccc1)Nc1nc(-c2ccccn2)cs1	3	7	1	11	13	73*
COc1ccc(NC(=S)N/C(=N/CS(=O)(=O)c2ccccc2)c2ccccc2)cc1	-48	-19	-6	52*	·	·
CC(=O)N1C[C@@H]2[C@H](c3ccccc31)[C@H](CO)N2S(=O)(=O)c1ccccc1	3	·	·	·	6	3
Cc1ccc(S(=O)(=O)N(C)C[C@H]2Oc3ccc(NC(=O)Nc4ccc(C(F)(F)F)cc4)cc3CC(=O)N([C@H](C)CO)C[C@@H]2C)cc1	10	·	·	·	-4	82*
CCN(C(=O)C1CC1)C1CCS(=O)(=O)C1 (stereo not drawn)	7	66*	-1	12	-2	-7
COc1ccc(NC(=O)Nc2ccc3c(c2)CC(=O)N([C@@H](C)CO)C[C@H](C)[C@H](CN(C)Cc2ccccc2)O3)cc1	18	·	·	·	-2	-11
SMILES	LGR2 antag	TROY signal inh	LMP1 NFkB inh	TWEAK Fn14 block	EWS-Fli inh	PAX8 inh HTS
C[C@@H]1CN([C@H](C)CO)C(=O)c2cc(NC(=O)NC3CCCCC3)ccc2O[C@@H](C)CCCCO[C@@H]1CN(C)S(=O)(=O)c1ccccc1	-16	·	·	·	4	-17
Cc1ccnc(Nc2nc3ccccc3o2)n1	54*	31	40	80*	48	8
C[C@@H]1CN([C@@H](C)CO)C(=O)c2cc(NC(=O)Nc3ccc(F)cc3)ccc2O[C@H]1CN(C)C(=O)Nc1ccc2c(c1)OCO2	5	·	·	·	-89	·
C[C@H]1CN([C@@H](C)CO)C(=O)c2cc(NC(=O)c3ccncc3)ccc2O[C@H]1CN(C)C(=O)Nc1ccccc1	2	·	·	·	·	-11
COC(=O)c1cc(C(=O)N2CCN(c3cccc(C)c3C)CC2)cc([N+](=O)[O-])c1	14	2	7	2	56*	25
C=C[C@@H](OC)[C@H](OC(=O)Nc1ccc(SC)cc1)c1ccc(OCCO)cc1	·	·	·	·	-19	·
CCc1ccc(/C=C/C(=O)C2C(=O)c3ccccc3C2=O)cc1	62*	-44	51*	1	·	·
CC(=O)Oc1ccc(N2C(=O)c3cccc4c([N+](=O)[O-])ccc(c34)C2=O)cc1	-2	55*	17	-99	66*	44
CCN1C(=O)C(=Cc2cccc(OC)c2Oc2ccc([N+](=O)[O-])cc2[N+](=O)[O-])SC1=S	8	-9	-70	91*	58*	38
COc1ccc(/C=N/NC(=S)Nc2cccc(C(=O)O)c2)cc1OC	82*	19	15	76*	15	18
O=C(O)CSCC(=O)Nc1ccc(C2CCCCC2)cc1	29	83*	58*	92*	·	·
O=C(C[C@@H]1C=C[C@H](NC(=O)C2CC2)[C@@H](CO)O1)NCCCN1CCOCC1	4	·	·	·	6	-9
COc1cccc(NC(=O)c2cc3ccccc3o/c2=N\O)c1	?	23	-14	78*	-102	-48
c1ccc2c(c1)OCC(CNc1ncnc3sccc13)O2 (stereo not drawn)	-12	0	19	51*	·	-5
COc1cccc2c1C(=O)c1c(O)c3c(c(O)c1C2=O)C[C@@](O)(C(=O)CO)C[C@@H]3OC1CC(N)C(O)C(C)O1 (stereo partly drawn)	·	-18	62*	76*	10	81*
CC(C)NC(=O)N1CC2(C1)[C@@H](c1ccccc1)[C@H](CO)N2C(=O)C1CCC1	11	·	·	·	20	-3
Cc1cc(N/N=C/c2ccc(O)c(C)c2O)nc(-c2ccccc2O)n1	37	40	-21	66*	·	97*
CN(C)CCCN(C(=O)/C=C/c1cccs1)c1nc2c(F)cccc2s1	56*	5	-4	20	-6	-23
CC1(c2nnnn2-c2ccc3c(c2)OCCO3)CCC(=O)N1Cc1ccc(F)cc1 (stereo not drawn)	2	1	·	12	-3	1
CC(=O)Oc1cc(O)c2c(=O)c(OC(C)=O)c(-c3ccc(OC(C)=O)c(OC(C)=O)c3)oc2c1	·	28	0	68*	·	·
Cc1nn(C)cc1C(=O)Nc1ccc2c(c1)OCCO2	2	41	13	66*	-9	-89
Cc1nc2ccc(NC(=O)c3ccc(S(=O)(=O)N(C)c4ccccc4)cc3)cc2s1	24	56*	7	58*	·	15
N#CCCN(C(=O)COC(=O)c1nc(Cl)ccc1Cl)c1ccccc1	-4	-2	2	2	2	-2
